Assay results published in PubChem BioAssay.
Activity calls are given as the source filed them. Unless noted, the rule behind the calls is not given here.

Columns and labels:
[1] = resazurin metabolic signal in HepG2 cells – cell-based, resazurin fluorescence, 24 h, PK04 Diversity Set, profiling panel (AID 1172); details: HepG2 viability, higher = more signal
[2] = budding yeast growth changes without added modifier – OD600, strain BY4716, 24 h, basal condition, primary screen (AID 1173); details: S. cerevisiae BY4716 growth, OD600, 24 h; higher = more signal, called active from +8 up or from −8 down
[3] = viability profiling in MM1S myeloma cells – cell-based, resazurin fluorescence, basal, 24 h, PK04 Diversity Set, profiling panel (AID 1174); details: higher = more signal, called active from +8 up or from −8 down;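 note: MM1S multiple myeloma cell line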
[4] = molecular target: Dihydroorotate dehydrogenase (quinone), mitochondrial (Plasmodium falciparum (isolate 3D7)) (UniProt Q08210); assay: inhibition of P. falciparum DHODH – biochemical, C-terminal His tag, absorbance 600 nm, primary screen (AID 1175); details: PfDHODH enzyme, DCIP absorbance 600 nm; higher = more signal, called active from +8 up or from −8 down;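 note: recombinant parasite enzyme with a five histidine tag at its C terminus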
Dihydroorotate dehydrogenase (quinone), mitochondrial (Plasmodium falciparum (isolate 3D7)), sequence (Q08210 whole entry, looked up): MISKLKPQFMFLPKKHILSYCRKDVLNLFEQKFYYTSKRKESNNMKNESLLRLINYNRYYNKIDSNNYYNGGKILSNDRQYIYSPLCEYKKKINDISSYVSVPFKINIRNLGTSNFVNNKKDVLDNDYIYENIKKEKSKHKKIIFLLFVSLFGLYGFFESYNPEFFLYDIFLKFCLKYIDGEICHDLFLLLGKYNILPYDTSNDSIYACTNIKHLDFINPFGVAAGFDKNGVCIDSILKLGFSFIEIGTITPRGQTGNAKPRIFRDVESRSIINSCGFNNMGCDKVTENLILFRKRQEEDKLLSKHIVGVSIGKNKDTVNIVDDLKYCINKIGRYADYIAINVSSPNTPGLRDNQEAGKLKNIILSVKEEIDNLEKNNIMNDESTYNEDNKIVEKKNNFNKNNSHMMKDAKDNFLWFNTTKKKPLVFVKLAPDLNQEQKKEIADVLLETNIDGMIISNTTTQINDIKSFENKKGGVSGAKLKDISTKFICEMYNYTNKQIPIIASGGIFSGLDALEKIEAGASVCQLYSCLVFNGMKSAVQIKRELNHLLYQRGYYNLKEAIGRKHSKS

[5] = inhibition of PAO1 biofilm formation – strain PAO1, LB-PBS medium, absorbance 600 nm, primary screen (AID 1176); details: P. aeruginosa PAO1 growth/biofilm, A600, 12 h; higher = more signal
[6] = growth modulation of vineyard yeast isolate – strain RM11-1a, OD600, basal, 24 h, primary screen (AID 1177);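 note: cultures grown under basal conditions with no added stressor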; details: S. cerevisiae RM11-1a growth, OD600, 24 h; higher = more signal, called active from +8 up or from −8 down
[7] = growth of efflux-deficient E. coli DRC39 – strain DRC39, OD650, 24 h, E. coli filamentation inducers, primary screen (AID 1178);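 note: growth measured as culture turbidity by optical density at 650 nm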; details: E. coli DRC39 acrAB, higher = more signal, called active from +8 up or from −8 down
[8] = growth of efflux-deficient E. coli DRC39 – strain DRC39, OD650, 48 h, E. coli filamentation inducers, primary screen (AID 1179);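 note: screen aims at cell division blockers that make cells filament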; details: E. coli DRC39 delta-acrAB growth, higher = more signal, called active from +8 up or from −8 down
[9] = viability profiling in RPMI8226 myeloma cells – cell-based, resazurin fluorescence, basal, 24 h, PK04 Diversity Set, profiling panel (AID 1180); details: higher = more signal;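 note: RPMI8826 multiple myeloma cell line at 5000 cells per well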
[10] = molecular target: E3 ubiquitin-protein ligase XIAP (Homo sapiens) (UniProt P98170); assay: small molecules binding XIAP protein – biophysical, small-molecule microarray, fluorescence 635 nm, primary screen (AID 1181); details: higher = more signal;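 note: score merges 667 nm emission and signal to noise over triplicate slides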
E3 ubiquitin-protein ligase XIAP (Homo sapiens), sequence (P98170 whole entry, looked up, the tested form may be a part): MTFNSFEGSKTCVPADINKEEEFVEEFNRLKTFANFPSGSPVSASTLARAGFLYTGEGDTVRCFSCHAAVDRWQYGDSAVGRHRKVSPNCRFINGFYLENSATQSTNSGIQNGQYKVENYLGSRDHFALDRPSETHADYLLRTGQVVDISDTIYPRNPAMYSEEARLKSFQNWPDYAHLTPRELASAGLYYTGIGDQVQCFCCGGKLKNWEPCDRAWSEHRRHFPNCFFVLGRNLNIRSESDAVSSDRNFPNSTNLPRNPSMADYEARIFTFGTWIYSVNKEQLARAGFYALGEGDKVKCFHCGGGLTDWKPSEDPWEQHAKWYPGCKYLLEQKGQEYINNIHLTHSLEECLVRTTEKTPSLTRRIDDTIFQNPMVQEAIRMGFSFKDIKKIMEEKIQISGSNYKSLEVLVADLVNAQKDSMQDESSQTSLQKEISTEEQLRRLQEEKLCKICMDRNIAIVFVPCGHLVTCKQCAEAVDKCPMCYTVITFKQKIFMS

[11] = tested on: XIP peptide (Xip251-270) binding; assay: XIP fragment 251-270 binding compounds – biochemical, small-molecule microarray, fluorescence 635/667 nm, 0.1 µg/mL protein, primary screen (AID 1182); details: fluorescent protein binding, 635 nm, higher = more signal, called active from +8 up or from −8 down
[12] = tested on: XIP peptide (Xip251-270); assay: compounds binding XIP fragment 251-270 – biochemical, small-molecule microarray, fluorescence 635/667 nm, 0.5 µg/mL protein, primary screen (AID 1183); details: fluorescence 635 nm, higher = more signal
[13] = blood-stage malaria parasite viability loss – strain 3D7, DAPI fluorescence, 100 nL, primary screen (AID 1184);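 note: parasites grown inside human red blood cells in medium with human serum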; details: P. falciparum 3D7 growth, 3 d, higher = more signal
[14] = molecular target: Homeobox protein Hox-A13 (Mus musculus) (UniProt Q62424); assay: disruptors of Hoxa13 oligonucleotide interaction – biochemical, fluorescence polarization, labeled oligonucleotide, primary screen (AID 1185); details: Hoxa13:DNA binding, 15 min, higher = more signal, called active from +8 up or from −8 down
Homeobox protein Hox-A13 (Mus musculus), sequence (Q62424 whole entry, looked up): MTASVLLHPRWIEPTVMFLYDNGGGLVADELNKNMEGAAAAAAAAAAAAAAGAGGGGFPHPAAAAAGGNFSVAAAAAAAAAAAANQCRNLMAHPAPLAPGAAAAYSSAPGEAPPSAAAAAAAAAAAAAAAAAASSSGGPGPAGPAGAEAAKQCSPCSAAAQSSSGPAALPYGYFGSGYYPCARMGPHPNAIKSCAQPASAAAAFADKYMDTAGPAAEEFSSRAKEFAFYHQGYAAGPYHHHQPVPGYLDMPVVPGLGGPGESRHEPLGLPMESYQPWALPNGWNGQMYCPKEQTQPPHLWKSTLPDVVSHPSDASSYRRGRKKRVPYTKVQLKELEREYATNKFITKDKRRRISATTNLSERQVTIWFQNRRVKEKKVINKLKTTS

[15] = blockers of DNA damage checkpoint Chk1 activation – imaging, HeLa, hydroxyurea, phospho-Chk1 antibody, percent positive cells, primary screen (AID 1186); details: hydroxyurea-induced phospho-Chk1 immunofluorescence imaging, higher = more signal
[16] = blockers of DNA damage checkpoint Chk1 activation – imaging, HeLa, hydroxyurea, phospho-Chk1 nuclear intensity, primary screen (AID 1187); details: hydroxyurea-induced phospho-Chk1 immunofluorescence imaging, higher = more signal

## [N-]=[N+]=Nc1ccccc1C[C@@]1(C(=O)NCCN2CCOCC2)N=C(c2ccc(OCCCO)cc2)O[C@@H]1c1ccccc1
[1]
  z-score: -0.139
[2]
  z-score: -4.41 (inactive)
[3]
  z-score: -0.599 (inactive)
[4]
  composite z-score: 0.842 (inactive)
[5]
  z-score: -0.347 (inactive)
[6]
  z-score: -0.0653 (inactive)
[7]
  z-score: 0.655 (inactive)
[8]
  z-score: 0.745 (inactive)
[9]
  z-score: -0.125
[10]
  composite z-score: 0.0831
[11]
  composite z-score: 0.58 (inactive)
[12]
  composite z-score: 0.827
[13]
  z-score: -2.33
[14]
  z-score: -4.23 (inactive)
[15]
  z-score: -0.785 (inactive)
[16]
  z-score: -1.11 (inactive)

## [N-]=[N+]=NCc1ccccc1[C@@H]1OC(c2ccc(OCCCO)cc2)=N[C@]1(CCS(=O)(=O)c1ccccc1)C(=O)NCc1ccccc1
[1]
  z-score: 0.239
[2]
  z-score: 0.743 (inactive)
[3]
  z-score: -0.304 (inactive)
[4]
  composite z-score: 0.59 (inactive)
[5]
  z-score: 0.882 (inactive)
[6]
  z-score: 0.797 (inactive)
[7]
  z-score: 0.198 (inactive)
[8]
  z-score: -0.678 (inactive)
[9]
  z-score: 0.144
[10]
  composite z-score: 0.194
[11]
  composite z-score: 0.212 (inactive)
[12]
  composite z-score: 0.838
[13]
  z-score: -2.5
[14]
  z-score: -0.438 (inactive)
[15]
  z-score: 0.21 (inactive)
[16]
  z-score: -0.126 (inactive)

## CC(=O)n1cc(C(O)C2C=CC3C(=O)N(C)C(=O)C3N2Nc2ccccc2)c2ccccc21 (centres undefined)
[1]
  z-score: 0.362
[2]
  z-score: 0.125 (inactive)
[3]
  z-score: -1.2 (inactive)
[4]
  composite z-score: 0.0365 (inactive)
[5]
  z-score: 1.07 (inactive)
[6]
  z-score: 0.135 (inactive)
[7]
  z-score: -0.321 (inactive)
[8]
  z-score: -0.306 (inactive)
[9]
  z-score: -1.11
[10]
  composite z-score: 0.229
[11]
  composite z-score: 0.144 (inactive)
[12]
  composite z-score: 0.383
[13]
  z-score: 0.413
[14]
  z-score: -3.76 (inactive)
[15]
  z-score: -0.47 (inactive)
[16]
  z-score: -0.987 (inactive)

## COc1ccc(COC2OC[C@]3(C)[C@H]4C5=C(CN3C(=O)OC(C)(C)C)[C@H](C)C(CO)C(CO)C5CC[C@@H]24)cc1 (some centres undefined)
[1]
  z-score: -0.987
[2]
  z-score: 0.455 (inactive)
[3]
  z-score: -2.38 (inactive)
[4]
  composite z-score: -0.124 (inactive)
[5]
  z-score: 1.03 (inactive)
[6]
  z-score: 0.903 (inactive)
[7]
  z-score: -0.806 (inactive)
[8]
  z-score: -1.6 (inactive)
[9]
  z-score: -1.19
[10]
  composite z-score: -0.02
[11]
  composite z-score: -0.188 (inactive)
[12]
  composite z-score: 0.505
[13]
  z-score: -1.04
[14]
  z-score: -4.75 (inactive)
[15]
  z-score: 0.721 (inactive)
[16]
  z-score: 0.353 (inactive)

## C[C@]1(C(=O)NC2CC2)c2ccccc2C(=O)N(Cc2cc(C(F)(F)F)cc(C(F)(F)F)c2)[C@H]1c1ccc(CO)cc1
[1]
  z-score: 0.546
[2]
  z-score: -0.66 (inactive)
[3]
  z-score: 0.43 (inactive)
[4]
  composite z-score: 0.262 (inactive)
[5]
  z-score: -0.506 (inactive)
[6]
  z-score: 0.558 (inactive)
[7]
  z-score: 1.11 (inactive)
[8]
  z-score: 0.833 (inactive)
[9]
  z-score: 0.367
[10]
  composite z-score: -0.0646
[11]
  composite z-score: 1.56 (inactive)
[12]
  composite z-score: 0.849
[13]
  z-score: -0.895
[14]
  z-score: -3.26 (inactive)
[15]
  z-score: -0.66 (inactive)
[16]
  z-score: -0.479 (inactive)

## COCCCN1C(=O)[C@@]2(c3ccc([N+](=O)[O-])cc3)CC(=O)N(C3CCCCC3)[C@@H]2c2ccc(CO)cc21
[1]
  z-score: -0.207
[2]
  z-score: 1.12 (inactive)
[3]
  z-score: -0.559 (inactive)
[4]
  composite z-score: -26.4 (active)
[5]
  z-score: 0.158 (inactive)
[6]
  z-score: 0.0091 (inactive)
[7]
  z-score: -0.0215 (inactive)
[8]
  z-score: -0.13 (inactive)
[9]
  z-score: -0.837
[10]
  composite z-score: -0.37
[11]
  composite z-score: 0.0996 (inactive)
[12]
  composite z-score: 0.154
[13]
  z-score: -0.599
[14]
  z-score: -0.329 (inactive)
[15]
  z-score: 0.0889 (inactive)
[16]
  z-score: 0.133 (inactive)

## C=CCNC(=O)[C@@H]1[C@H]2C(=O)O[C@H](c3ccccc3)[C@H](c3ccccc3)N2[C@H](c2ccccc2OCCO)[C@@]12C(=O)N(C(=O)OCCOC)c1ccc(C#CCNC(N)=O)cc12
[1]
  z-score: -0.359
[2]
  z-score: 0.808 (inactive)
[3]
  z-score: -0.0716 (inactive)
[4]
  composite z-score: 0.0199 (inactive)
[5]
  z-score: 1.1 (inactive)
[6]
  z-score: 1.43 (inactive)
[7]
  z-score: 0.404 (inactive)
[8]
  z-score: 0.703 (inactive)
[9]
  z-score: 0.122
[10]
  composite z-score: 0.171
[11]
  composite z-score: 0.347 (inactive)
[12]
  composite z-score: 0.66
[13]
  z-score: -0.531
[14]
  z-score: -1.84 (inactive)
[15]
  z-score: -0.189 (inactive)
[16]
  z-score: -0.159 (inactive)

## N#Cc1ccc(NN2C(C(O)c3c(F)cccc3Cl)C=CC3C(=O)N(c4ccccc4)C(=O)C32)cc1 (centres undefined)
[1]
  z-score: -1.31
[2]
  z-score: 0.566 (inactive)
[3]
  z-score: -0.392 (inactive)
[4]
  composite z-score: 1.67 (inactive)
[5]
  z-score: 1.01 (inactive)
[6]
  z-score: -0.0762 (inactive)
[7]
  z-score: -0.731 (inactive)
[8]
  z-score: -0.445 (inactive)
[9]
  z-score: -0.739
[10]
  composite z-score: 0.585
[11]
  composite z-score: 0.817 (inactive)
[12]
  composite z-score: 0.748
[13]
  z-score: -0.677
[14]
  z-score: 0.238 (inactive)
[15]
  z-score: 0.0345 (inactive)
[16]
  z-score: 0.0457 (inactive)

## COc1cc2c(cc1O)C=[N+](Cc1cccc(OC(F)(F)F)c1)CC2
[1]
  z-score: -0.935
[2]
  z-score: 0.165 (inactive)
[3]
  z-score: -0.682 (inactive)
[4]
  composite z-score: -3.35 (inactive)
[5]
  z-score: -0.531 (inactive)
[6]
  z-score: -0.957 (inactive)
[7]
  z-score: 0.0214 (inactive)
[8]
  z-score: 0.569 (inactive)
[9]
  z-score: -1.25
[10]
  composite z-score: -0.259
[11]
  composite z-score: -0.103 (inactive)
[12]
  composite z-score: 0.0686
[13]
  z-score: -1.94
[14]
  z-score: -3.45 (inactive)
[15]
  z-score: -0.0564 (inactive)
[16]
  z-score: -0.707 (inactive)
